# Screening data: PubChem BioAssay, The Scripps Research Institute Molecular Screening Center
# In the library only some 4.8% were active in any assay of this set; here they are far more common.
# hcDAF12 agonist = activators of H. contortus DAF-12 nuclear receptor | HEK293 hcDAF-12 lit1-tk-luc reporter, luminescence; 0% DMSO, 100% Δ7-dafachronic acid | activation, % at 6.8 µM | hit rate 1.4% among 370,000;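 active means activation above the mean of all tested compounds plus 3 SD, cut at about 5.5% in these data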;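 further: 100% = response to 3 µM Δ7-dafachronic acid high control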
# DAX1 inh-1 = blocks DAX1 repression of SF-1 activated StAR promoter; HEK293T StAR-luciferase reporter, SF-1/DAX-1 repression relief; inhibition, % at 6.8 µM; hit rate 1.1% among 370,000;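 active means inhibition above the mean over all tested compounds plus 3 SD, cut at about 3.6% in these data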;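 further: 0% = DAX-1 cells with DMSO and 100% = cells lacking DAX-1 with DMSO; higher inhibition means more luminescence from relief of DAX-1 repression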
# ssDAF-12 act = activators of S. stercoralis DAF-12 nuclear receptor; hit rate 1% among 370,000; AID 652126; HEK293 ssDAF-12/GRIP1 lit1-tk-luc reporter, luminescence; % of 3 µM dafachronic acid response; activation, % at 6.8 µM;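 active means activation above the mean over all tested compounds plus 3 SD, cut at about 0.9% in these data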;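 further: 0% = DMSO-only wells and 100% = 3 µM delta7-dafachronic acid wells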
# SMARCA2 act = activators of SMARCA2 function. activation, % at 9.1 µM. MG213 cells, MMTV-luciferase reporter, dexamethasone, overnight. hit rate 1% among 370,000; in the data active means activation above about 7.8%;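 further: 0% = vehicle wells and 100% = reference activator wells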
# DAX1 inh-2 = NR0B1 (DAX1) inhibition. P51843. HEK293 Gal4-DAX1 luciferase reporter, luminescence. inhibition, % at 6.75 µM. hit rate 0.99% among 340,000. AID 504766;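 active means inhibition above the mean over all tested compounds plus 3 SD, cut at about 4.2% in these data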;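 further: 0% = DAX1-transfected cells with DMSO and 100% = empty-vector control cells with DMSO; inhibition shows as a rise in luminescence from relieved DAX1 repression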
# Target sequence (P51843 207-470 limits assumed): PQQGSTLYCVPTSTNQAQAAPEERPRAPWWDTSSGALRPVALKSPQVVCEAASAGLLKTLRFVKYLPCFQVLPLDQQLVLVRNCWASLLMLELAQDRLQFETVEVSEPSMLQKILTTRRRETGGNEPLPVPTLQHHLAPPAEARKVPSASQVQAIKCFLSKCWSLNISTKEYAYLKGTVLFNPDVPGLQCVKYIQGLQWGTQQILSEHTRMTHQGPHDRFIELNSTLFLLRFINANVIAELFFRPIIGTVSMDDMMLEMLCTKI
# hgDAF12 agonist = hgDAF-12 agonism, primary luciferase screen; HEK293 GAL4-hgDAF12 UAS-luciferase reporter, agonist luminescence; normalized to butyrate control; activation, % at 6.8 µM; hit rate 1.8% among 370,000;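 active means activation above a cutoff set at the mean of all screened compounds plus 3 SD, cut at about 10% in these data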;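 further: 0% = DMSO wells and 100% = sodium butyrate wells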
# DAX1 conf = confirmation of human DAX1 (NR0B1) inhibitors; shares compounds with DAX1 inh-1; HEK293T StAR-promoter luciferase reporter, SF-1/DAX-1 repression; inhibition, % at 6.8 µM; hit rate 87% among 2,400;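 active means inhibition above the average of every tested compound plus 3 SD, cut at about 3.8% in these data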;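 further: 0% = DAX-1 cells with DMSO and 100% = no DAX-1 control cells with DMSO; active compounds raise luminescence by relieving repression of the StAR reporter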
# Target sequence (P51843 whole entry, looked up): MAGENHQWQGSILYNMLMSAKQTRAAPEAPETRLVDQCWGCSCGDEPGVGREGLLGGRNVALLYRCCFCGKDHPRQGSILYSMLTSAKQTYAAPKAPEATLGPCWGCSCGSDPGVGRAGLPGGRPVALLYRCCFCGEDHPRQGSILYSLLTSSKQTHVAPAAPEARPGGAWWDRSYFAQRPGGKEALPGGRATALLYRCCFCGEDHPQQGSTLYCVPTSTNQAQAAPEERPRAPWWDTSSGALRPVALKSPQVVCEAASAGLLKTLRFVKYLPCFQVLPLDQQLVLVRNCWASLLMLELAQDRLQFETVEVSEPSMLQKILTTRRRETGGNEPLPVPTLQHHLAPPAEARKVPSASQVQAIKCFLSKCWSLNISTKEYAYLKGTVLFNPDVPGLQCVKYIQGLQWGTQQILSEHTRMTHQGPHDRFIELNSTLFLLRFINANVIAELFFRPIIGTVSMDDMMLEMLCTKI
# SF1 AF2mut Luc = nonselective inhibitor or artifact in SF-1 mutant DAX1 counter-screen. HEK293 StAR-luciferase, SF-1 AF2 mutant, luminescence. shares compounds with DAX1 inh-1. inhibition, % at 6.8 µM. hit rate 78% among 2,400;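 active means inhibition above the mean of all tested compounds plus 3 SD, cut at about 3% in these data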;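 further: 0% = DAX-1 transfected cells with DMSO and 100% = cells without DAX-1 with DMSO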
# SMARCA2 act conf = SMARCA2 activation, confirmation screen. shares compounds with SMARCA2 act. MG213 cells, MMTV-luciferase with dexamethasone, luminescence, overnight; MG213 cells expressing E1A, Rb sequestered; DMSO wells 0%, reference activator 100%. activation, % at 9.1 µM. hit rate 30% among 3,500. AID 652260;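 active means activation above its plate's cutoff, the mean activation of tested wells plus 3 SD, cut at about 7.9% in these data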
# VP16 Luc act = activates GAL4-VP16 luciferase, flagging SMARCA2 activator hits | hit rate 41% among 3,500 | AID 686939 | activation, % at 9.1 µM | shares compounds with SMARCA2 act | HEK293 GAL4-VP16 pG5luc reporter, luciferase luminescence; scaled: DMSO wells 0%, SAHA wells 100%;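 active means activation above the solvent-only control well mean plus 3 SD, averaged across control plates, cut at about 5.2% in these data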
# LXR ag = activates human LXR-beta, counter-screen for hcDAF-12 agonists | shares compounds with hcDAF12 agonist | HEK293 Gal4-LXR tk-luc reporter, luminescence, 24 h; normalized: DMSO 0%, positive control 100% | activation, % at 6.8 µM | 3,400 tested, under 10 active | AID 743027;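 active means mean percent activation of the reporter above a cutoff set as the average over tested compounds plus their standard deviation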
# hcDAF12 ag = hcDAF-12 agonism, confirmation assay | activation, % at 6.8 µM | AID 743032 | HEK293 hcDAF-12 lit1-tk-luc reporter, luminescence; % of Δ7-dafachronic acid response | hit rate 61% among 3,400 | shares compounds with hcDAF12 agonist;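 active means mean activation across triplicate tests above the threshold derived from the earlier primary screen, cut at about 5.5% in these data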;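 further: 0% = DMSO only wells and 100% = 3 µM Δ7-dafachronic acid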
# hgDAF12 conf = hgDAF-12 agonism, confirmation assay. activation, % at 6.8 µM. shares compounds with hgDAF12 agonist. hit rate 80% among 3,300. HEK293 GAL4-hgDAF12 luciferase reporter, agonist mode; percent of butyrate response;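 active means mean activation over triplicate wells above the hit cutoff derived from the earlier primary screen, cut at about 11% in these data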;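 further: 0% = DMSO low control and 100% = 2 mM sodium butyrate high control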
# LXRb DAF12 ctr = activates human LXR-beta, counter-screen for DAF-12 agonists; HEK293 Gal4-LXR luciferase reporter, 24 h; 3,300 tested, under 10 active; activation, % at 6.8 µM; shares compounds with hgDAF12 agonist;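 active means mean activation of the triplicate above a set limit carried over from the primary screen, none filed active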
# * marks the source's active call; other numbers are inactive results; · = no result given.
SMILES,hcDAF12 agonist,DAX1 inh-1,ssDAF-12 act,SMARCA2 act,DAX1 inh-2,hgDAF12 agonist,DAX1 conf,SF1 AF2mut Luc,LXR ag,hcDAF12 ag,hgDAF12 conf,LXRb DAF12 ctr,others
N/C(=N\OC(=O)/C=C/c1ccccc1)c1ccccn1,7.0*,5.9*,1,7,1,13*,11*,6.6*,1,3,14*,1,
COc1cccc(/C=C/C(=O)Nc2ccc3c(c2)OCCO3)c1OC,7.7*,10*,1,5,-2,19*,11*,5.3*,2,5.9*,17*,1,
CC(=O)NC(C)(c1ccccc1)c1nc(-c2cccc3cccnc23)cs1 (centres undefined),-1,-2,-2,2,·,-3,·,·,·,·,·,·,
O=C(/C=C/c1ccccc1)CC(=O)c1ccccc1O,5,4.5*,0,6,4.4*,17*,3,4.0*,·,·,6,0,
Cc1ccc(C2=NN3C(C2)c2ccccc2OC32C(=O)Nc3ccccc32)cc1 (centres undefined),19*,5.3*,2.2*,0,2,25*,9.9*,9.4*,1,8.3*,20*,1,
CCOC(=O)C1=C(COC(=O)C2CC(=O)N(c3ccc(CC)cc3)C2)NC(=O)NC1C (centres undefined),1,1,-1,-3,2,-1,·,·,·,·,·,·,
CC1=CCC(C(=O)O)C(C(=O)Nc2ccc(-c3nc4ccc(C)cc4s3)cc2)C1 (centres undefined),6.7*,6.1*,1.9*,7,0,13*,2,1,0,3,5,0,
CC(=O)Nc1ccc(Nc2cc(C)nc3c(-c4ccc(Cl)cc4)cnn23)cc1,2,0,-1,-2,1,6,·,·,·,·,·,·,
CCCCNC(=S)Nc1ccc(-c2nc3ccc(C)cc3s2)cc1,10*,7.1*,1,5,1,20*,13*,9.0*,1,5,20*,1,
CCOC(=O)Cn1nc(-c2ccc(C)cc2)c2ccccc2c1=O,-2,1,-2,-2,-1,-5,·,·,·,·,·,·,
FC(F)(F)c1cc(Cl)c2nc(-c3ccccc3)cn2c1,18*,6.6*,2.8*,8,3,20*,15*,7.4*,2,17*,23*,1,
CCOCCN1CCN(c2c(C)c(C)nc3cc(-c4cc(OC)cc(OC)c4)nn23)CC1,-3,-1,-2,5,-1,-4,·,·,·,·,·,·,
COc1ccc2cc(C[C@@H]3CC[C@@H](CO)O3)ccc2c1,4,5.0*,0,1,2,15*,8.1*,5.4*,·,·,12*,1,
CC(=O)CSc1nc2cc3c(cc2cc1C#N)OCCO3,12*,7.9*,0,7,0,27*,14*,4.9*,2,10*,19*,2,
CC1CCN(c2ccc(NC(=O)c3ccc(Br)o3)cc2)CC1,4,14*,0,4,1,20*,11*,9.6*,·,·,18*,1,
CC(C)(C)c1cc(C(=O)NNc2cc(C(F)(F)F)ccc2Cl)n(Cc2ccccc2)n1,2,0,0,-2,1,0,·,·,·,·,·,·,
CCOC(=O)c1sc2nc3c(cc2c1N)COC(C)(CC)C3 (centres undefined),9.3*,4.8*,0,1,2,14*,14*,6.0*,2,6.1*,18*,1,
CC(C)c1ccc(C(=O)NC2=NCCS2)cc1,5,5.5*,1,0,0,18*,19*,7.0*,·,·,14*,1,
CCOC(=O)C1=C(C)NC(=O)C(C(N)=O)C12CCCCC2 (centres undefined),-1,-1,-1,1,0,1,·,·,·,·,·,·,
Cc1ccccc1NC(=O)c1nc2nccc(C)n2n1,·,·,·,·,0,·,·,·,·,·,·,·,
O=C1CC2(CCN(C(=O)C3CC(=O)N(c4ccc(F)cc4)C3)CC2)Oc2ccccc21 (centres undefined),-2,-2,-1,3,-2,-3,·,·,·,·,·,·,
O=C(O)c1ccc(-n2cc(C(=O)c3ccccc3O)cn2)cc1,2,1,-1,-1,0,2,·,·,·,·,·,·,
CN(Cc1cccc(F)c1)C(=O)CNS(=O)(=O)c1ccc2ccccc2c1,0,0,0,-2,0,-1,·,·,·,·,·,·,
COCCNC(=O)C(=O)N/N=C/c1cccs1,3,1,0,-2,2,2,·,·,·,·,·,·,
COc1cccc(C(=O)Nc2nnc(-c3ccccc3)s2)c1OC,7.0*,5.5*,0,4,1,19*,7.6*,4.0*,1,4,14*,1,
Cc1ccc(C(=O)Nc2cccc(-c3ccc(N4CCOCC4)nn3)c2)cc1C,1,2,0,-1,-2,6,·,·,·,·,·,·,
CC(=O)c1cccc(N/C=C\C(=O)c2ccc(C)cc2)c1,9.6*,6.0*,1,10*,0,20*,19*,8.5*,2,9.7*,25*,1,SMARCA2 act conf=9.6*;VP16 Luc act=9.8*
COc1cccc2[nH]c(-c3ccccn3)nc12,6.4*,7.2*,1,3,·,18*,8.6*,5.6*,·,·,16*,1,
COc1cccc(NC(=O)COC(=O)Cc2ccc(Cl)cc2)c1,0,1,0,3,1,0,·,·,·,·,·,·,
